Screening data deposited in PubChem by National Center for Advancing Translational Sciences (NCATS).
IL-1B inflam inh = inflammasome signaling inhibition, IL-1 beta readout; actives 4.7% (n = 360,000); activity change, % at 57.5 µM; THP-1 LPS/ATP IL-1B secretion, AlphaLISA, 16 h; hits give low values; in the data active = activity change below about -50%; inconclusive = mostly about -30% to -49%
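Secreted IL-1B measured by AlphaLISA bead assay after 16 h compound exposure of THP-1 cells; compounds (final up to 57.5 uM) added 1 h before LPS (250 ng/mL) and ATP (1.25 mM) stimulation; lower signal means less secretion.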
DT40 TDP1 CPT = DT40-hTDP1 cell growth loss with CPT; Potency, µM (highest dose often 46.2 µM), for the others: at the top dose activity change, negative = growth inhibition, usual class: inhibitors; AID 686979; actives 12% (n = 420,000); chicken DT40 Tdp1-/-;hTDP1 cells + 20 nM CPT, ATP luminescence, 48 h; note: potency is the fitted concentration of half-maximal effect; nearly all actives have a fitted effect of over 55% in size
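Chicken DT40 Tdp1-/- cells stably complemented with human TDP1 were seeded at 400 cells/well in medium containing 20 nM camptothecin, exposed to pin-transferred compounds, and grown at 37 °C for at least 48 hr. Viability was read as ATP luminescence.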
TDP1 cell noCPT = qHTS for Inhibitors of human tyrosyl-DNA phosphodiesterase 1 (TDP1): qHTS in cells in absence of CPT; AID 686978, 2013; Potency, µM (highest dose often 46.2 µM), inactives show at the top dose activity change, negative = growth inhibition, usual class: inhibitors; actives 15% (n = 420,000); DT40 Tdp1-/- hTDP1 cells, no CPT, ATP luminescence, 48 h; note: potency is the fitted concentration of half-maximal effect; nearly all actives have a fitted effect of over 55% in size
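No-CPT arm: Tdp1-/-;hTDP1 DT40 cells (400/well) plus compounds, incubated ≥48 hr at 37 °C. Readout CellTiter-Glo luminescence.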
ELG1 repair inh = ELG1-dependent DNA repair inhibition; HEK293T ELG1-luciferase reporter, luminescence, 16 h; DNA damage induced by 5-fluorouridine; Potency, µM (doses to about 46.1 µM), for the others: at the top dose activity change, negative = inhibition, hits mostly inhibitors; actives 2.3% (n = 330,000); note: potency is the fitted concentration of half-maximal effect; nearly all actives have a fitted effect of over 55% in size
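Reporter activity after DNA damage by 5-fluorouridine is monitored. Compound-treated cells incubate 16 hr at 37 °C, then ONE-Glo is added for 30 min before luminescence reading.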
HT1080 IDH1KD tx = toxicity to HT-1080 IDH1 knockdown cells (counter line); HT-1080 IDH1 knockdown viability, ATP luminescence, 48 h; Potency, µM (highest dose often 46.1 µM), for inactives: at the top dose activity, negative = toxicity, hits mostly cytotoxic; actives 2% (n = 360,000); AID 686971;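 note: potency is the fitted concentration of half-maximal effect; 0% = DMSO wells and -100% = cell-free medium wells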
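HT-1080-IDH1KD cells (IDH1 knocked down), 750/well in RPMI with 5% FBS, treated with compound 48 h at 37 degrees C. Viability by CellTiter-Glo luminescence, normalised to DMSO and no-cell wells; concentration-response curves classed.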
HT1080NT lethal = kills 2HG-producing HT-1080-NT fibrosarcoma cells; HT-1080-NT fibrosarcoma viability, CellTiter-Glo ATP luminescence, 48 h; Potency, µM (doses to about 46.1 µM), for the others: at the highest dose activity, negative = less viability, usual class: cytotoxic; actives 1.6% (n = 360,000); AID 686970;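 note: NT is the 2HG producing partner of a matched IDH1 knockdown line; potency is the fitted concentration of half-maximal effect; 0% = DMSO-treated cells and -100% = media-only wells without cells; nearly all actives have a fitted effect of over 55% in size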
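HT-1080-NT; 750 cells/well; 5% FBS RPMI; 48 h compound, 37 degrees C; CellTiter-Glo luminescence; curve fitting and curve-class assignment.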
* = called active by the depositor; ? = inconclusive; · = no result given. In the library only some 19% were active in any assay of this set; here they are far more common. Unless noted, calls come from the whole dose curve; as a rule, active = well fitted curve in the direction sought with a large enough effect; inconclusive = small, poorly fitted or top-dose-only effect, or another doubt; inactive = no such curve, though single readings can be large; an effect the other way counts as inactive or inconclusive. Unless noted, % is set by controls: 0 for no effect and ±100 for the full control effect.

SMILES	IL-1B inflam inh	DT40 TDP1 CPT	TDP1 cell noCPT	ELG1 repair inh	HT1080 IDH1KD tx	HT1080NT lethal
Cc1ccc(CNCc2ccccc2Cl)cc1	-6	-3%	?	6%	4%	14%
Cc1cc(C)c(C(=O)CN2C(=O)NC3(CCCCCC3)C2=O)cc1C	-19	20%	?	?	8%	7%
Nc1nc2ccc(Cl)cc2cc1C(=O)NCCc1ccc(Cl)cc1Cl	49	?	?	·	2%	1%
Cc1cccc(N(Cc2cc3ccccc3[nH]c2=O)C(=O)c2cccc(Cl)c2)c1	·	23µM*	16µM*	·	·	·
COc1cccc(C(=O)O)c1OS(=O)(=O)c1ccc(C)cc1	8	-6%	-3%	·	0%	-6%
Cc1ccc(C(=O)NNC(=O)CSc2nnc(C(C)C)n2C)cc1	10	-3%	3%	4%	19%	9%
OC(CCN1CCC2CCC(C2)C1)c1ccc(Br)cc1 (stereo unspecified)	-7	-3%	?	·	-7%	-6%
Cc1cc(C)nc(SCC(=O)Nc2ccc(S(=O)(=O)N3CCCCC3)cc2)n1	-4	?	?	?	-4%	0%
COc1ccccc1NC(=O)Nc1nnc(C(C)C)s1	11	-4%	-19%	?	4%	2%
COc1cccc(NC(=O)C2CCN(c3cnccn3)CC2)c1	9	20%	-2%	-1%	16%	8%
CCc1ccc(Nc2nc3ccccc3nc2NS(=O)(=O)c2ccccc2)cc1	·	16µM*	21µM*	·	·	·
COc1cccc(C(NC(C)=O)c2nc(-c3ccncc3)cs2)c1 (stereo unspecified)	17	-21%	?	·	1%	17%
O=C(Nc1nccs1)c1ccc(-c2cccc([N+](=O)[O-])c2)o1	32	-27%	?	?	-14%	0%
O=[N+]([O-])c1ccc(Cl)c(S(=O)(=O)Nc2ccc(-c3ccc(N4CCCC4)nn3)cc2)c1	-85*	18%	4%	27%	-12%	-4%
CCOC(=O)C1=CN(Cc2ccco2)S(=O)(=O)N(C)C1c1ccc2ccccc2c1 (stereo unspecified)	?	21µM*	?	-2%	-1%	-9%
N#CC1=C(SCC(N)=O)NC2=C(C(=O)c3ccccc32)C1c1ccc(Cl)cc1 (stereo unspecified)	-52*	29µM*	16µM*	-25%	5%	-1%
COC(=O)N/N=C\c1cc(Br)ccc1OCc1ccccc1	-73*	?	?	-23%	-2%	0%
Cc1ccc([N+](=O)[O-])cc1S(=O)(=O)NCCc1c(C)[nH]c2c(C)cccc12	14	?	?	-2%	-10%	2%
O=[N+]([O-])c1ccccc1/C=N\N1CCN(c2ccccc2)CC1	-19	0%	?	?	9%	8%
COc1cccc(-c2nccc(NCc3cnc(C)cn3)n2)c1	·	8%	-18%	·	·	·
CCc1nc(N)c(C#N)c(-c2cccc3ccccc23)c1C	18	-17%	-1%	-2%	6%	16%
Cc1ccc(-n2nnnc2CNC(=O)c2ccc([N+](=O)[O-])o2)cc1C	-102*	13µM*	7.3µM*	?	?	-22%
COc1cc2c(cc1OC)CN(C(=O)CSc1ccccc1C)CC2	-60*	?	?	-9%	3%	-5%
